PubChem BioAssay (EPA / NIEHS)
Active and inactive are the calls of the source. How the source made its calls: active means hit-call score of the fitted dose curve at least 0.9, where 1 is the maximum; inactive means score below 0.9.

Read-out: Interleukin-8 (IL8), CXCL8 (gene 3576)
Assay: BSK_hDFCGF_IL8: BioMAP Diversity Plus: hDFCGF Assay for Interleukin-8 (IL8) Biomarker Activity (AID 2283058)
Details: primary human foreskin fibroblasts; actives raise or lower the signal
Summary of the method: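 IL-8 levels from compound-treated primary human fibroblasts were read by ELISA at 24 h, with DMSO serving as baseline for bidirectional fitting.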

Row | Compound | outcome | AC50
1 | Oc1ccccc1 | inactive | –
2 | COc1cc(C(=O)NC2CCN(C)CC2)ccc1Nc1ncc2c(n1)N(C1CCCC1)CC(F)(F)C(=O)N2C | – | 23.8 µM (active)
3 | C[C@]12CC[C@@H]3c4ccc(O)cc4CC[C@H]3[C@@H]1CCC2=O | inactive | –
4 | CN(C)C(=O)C1(N2CCCCC2)CCN(CC[C@@]2(c3ccc(Cl)c(Cl)c3)CN(C(=O)c3ccccc3)CCO2)CC1 | – | 33.7 µM (active)
5 | CN(C)c1ccc(C(=C2C=CC(=[N+](C)C)C=C2)c2ccc(N(C)C)cc2)cc1 | – | 6.66 µM (active)
6 | O=C(O)Cn1c(=O)n(Cc2ccc(Br)cc2F)c(=O)c2ccc(Cl)cc21 | inactive | –
7 | CCCCCCCCOC(=O)c1cc(O)c(O)c(O)c1 | – | 33.2 µM (active)
8 | O=C(OCCCCCCOC(=O)c1ccccc1)c1ccccc1 | inactive | –
9 | O=C(O)c1ccccc1C(=O)OCc1ccccc1 | inactive | –
10 | Cc1ccc2oc(CN(Cc3ccccc3)C(=O)Nc3c(F)cc(F)cc3F)c(-c3ccc(Cl)cc3)c2c1 | inactive | –
11 | Cc1oc2c(NC(=O)c3c(Cl)cccc3Cl)cccc2c1C(C)(C)O | inactive | –
12 | c1ccc2n[nH]nc2c1 | inactive | –
13 | CC[C@@H]1C[C@H](N(Cc2cc(C(F)(F)F)cc(C(F)(F)F)c2)C(C)=O)c2cc(C(F)(F)F)ccc2N1C(=O)OC(C)C | inactive | –
14 | CO[C@H]1/C=C/O[C@@]2(C)Oc3c(C)c(O)c4c(O)c(c(/C=N/N5CCN(C)CC5)c(O)c4c3C2=O)NC(=O)/C(C)=C\C=C\[C@H](C)[C@H](O)[C@@H](C)[C@@H](O)[C@@H](C)[C@H](OC(C)=O)[C@@H]1C | inactive | –
15 | O=C(O)c1ccccc1-n1cc(C(=O)O)c(=O)c2cc(Nc3c(F)cc(F)cc3Cl)c(Cl)cc21 | inactive | –
16 | COc1cccc([C@H](O)C2CCN(CCc3ccc(F)cc3)CC2)c1OC | inactive | –
17 | CC1(C)NC(=O)N(c2ccc([N+](=O)[O-])c(C(F)(F)F)c2)C1=O | inactive | –
18 | CC/C(=C(/CC)c1ccc(O)cc1)c1ccc(O)cc1 | inactive | –
19 | CCCCCCCCCCCO | – | 32.4 µM (active)

Row | Compound | outcome | AC50
20 | Cc1cc(F)ccc1-c1cc(N2CC[C@@H](O)[C@H]2CO)ncc1N(C)C(=O)C(C)(C)c1cc(C(F)(F)F)cc(C(F)(F)F)c1 | – | 18.4 µM (active)
21 | Cc1cn([C@H]2C[C@H](N=[N+]=[N-])[C@@H](CO)O2)c(=O)[nH]c1=O | inactive | –
22 | CCCCCCCC[Si](OCC)(OCC)OCC | inactive | –
23 | O=C(O)Cc1cc(I)c(Oc2ccc(O)c(I)c2)c(I)c1 | inactive | –
24 | CN1C(=O)CC[C@H]1c1cccnc1 | inactive | –
25 | O=c1c(-c2ccc(O)cc2)coc2cc(O)cc(O)c12 | inactive | –
26 | CCCC(=O)OCCC(C)C | inactive | –
27 | Cc1occc1C(=O)Nc1ccc(C(=O)N2CCC(F)(F)/C(=C\C(=O)N3CCC(N4CCCCC4)CC3)c3ccccc32)cc1 | inactive | –
28 | O=C1O[C@H]([C@@H](O)CO)C(O)=C1O | inactive | –
29 | NC(=O)c1nc(-c2cccc(-c3cc(F)ccc3OCC(F)(F)C(F)(F)F)c2)n[nH]1 | – | 39.3 µM (active)
30 | CC(C)(C)c1csc(-c2cc3cc(OCc4ccccc4CC(=O)O)ccc3o2)n1 | – | 18.4 µM (active)
31 | O=C(Nc1ccc(Cl)cc1)Nc1ccc(Cl)c(Cl)c1 | inactive | –
32 | CC(C)(O)c1ccc(CNC(=O)c2cccnc2Oc2ccc3nonc3c2)cc1 | inactive | –
33 | c1ccc(C[n+]2cccc3ccccc32)cc1 | inactive | –
34 | O=C=NCCCCCCN=C=O | inactive | –
35 | CCOC(=O)O[C@H](C)OC(=O)c1ccc2c(c1)cc(C(=O)NC1CCN(C(C)C)CC1)n2Cc1cc(-c2ccc(Cl)s2)on1 | – | 6.12 µM (active)
36 | O=c1[nH]sc2ccccc12 | – | 20 µM (active)
37 | OC12N=C(c3ccccc3)SC1Cc1cc(Cl)ccc12 (stereo not drawn) | inactive | –
38 | Cc1cccc2ccccc12 | inactive | –
